Sampled rows, rich in hits. Any-hit rate of the full collection: about 3.5%.
MITF inh – MITF inhibitors, primary screen, biochemical, AlphaScreen, human | AlphaScreen MITF homodimerization, bead proximity signal | 650,000 compounds, 0.91% hits | Microphthalmia-associated transcription factor (Homo sapiens), O75030 | inhibition, % at 2.6 µM; in the data active = inhibition above about 50%;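 note: 0% = vehicle wells with protein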
FBW7 act – FBW7 E3 ligase activators, primary screen, biochemical, AlphaScreen, human. normalized activity (activation), % at 26.1 µM. F-box/WD repeat-containing protein 7 (Homo sapiens), Q969H0. AlphaScreen FBW7–phospho-cyclin E peptide binding, activator screen. 650,000 compounds, 0.13% hits; in the data active = normalized activity above about 1.9%;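 note: purified mutant Fbw7 with reduced substrate affinity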
TEAD-YAP inh – TEAD-YAP interaction inhibition, primary screen, TEAD-YAP interaction inhibitor project, luminescence, HEK-TIYL cells. 640,000 compounds, 1.4% hits. inhibition, % at 9.12 µM. TEAD-Gal4/YAP UAS-luciferase luminescence; in the data active = inhibition above about 32%;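 note: 0% = median of test compound wells and 100% = reference inhibitor wells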
GPR151 ag – activators of human GPR151, primary screen, cell-based, PathHunter beta-arrestin, luminescence. activation, % at 11.2 µM. AID 1508602, 2020. G-protein coupled receptor 151 (Homo sapiens), Q8TDV0. 650,000 compounds, 1% hits. PathHunter beta-arrestin GPR151 cells; in the data active = activation above about 4.9%;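 note: 0% = median of compound wells and 100% = cells with positive control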
Target sequence (Q8TDV0 whole entry, looked up): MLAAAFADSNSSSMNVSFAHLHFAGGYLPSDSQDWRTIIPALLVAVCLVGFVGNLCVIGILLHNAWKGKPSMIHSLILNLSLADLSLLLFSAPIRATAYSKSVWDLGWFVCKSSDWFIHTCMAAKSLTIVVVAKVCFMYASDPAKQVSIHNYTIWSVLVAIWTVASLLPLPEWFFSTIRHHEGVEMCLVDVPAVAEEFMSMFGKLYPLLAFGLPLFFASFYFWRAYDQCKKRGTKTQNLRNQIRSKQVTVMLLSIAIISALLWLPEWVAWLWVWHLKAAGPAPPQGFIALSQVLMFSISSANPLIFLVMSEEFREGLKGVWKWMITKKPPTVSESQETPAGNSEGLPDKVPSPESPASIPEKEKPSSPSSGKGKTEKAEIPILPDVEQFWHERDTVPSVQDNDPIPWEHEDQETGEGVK
Numbers without * were called inactive; . = no result shown; ! = not confirmed by another sample.

SMILES | MITF inh | FBW7 act | TEAD-YAP inh | GPR151 ag
COc1cccc(CN2CCN3C(=O)[C@H](CCCCN)NC(=O)[C@H]3C2)c1 | -1 | 0 | 2 | 3
COCCn1c(=S)[nH]c2cc(C(=O)NCc3ccc(F)cc3)ccc2c1=O | -4 | 0 | 1 | -1
O=C1c2ccccc2C(=O)N1c1nc2c(ccc3ccccc32)s1 | -2 | 0 | -8 | 1
CCCNc1cc(C)nc(Oc2ccccc2)n1 | -9 | 0 | 80* | 1
O=C1CCCC2=C1C(c1cccc(O)c1)Nc1ccc(C(=O)c3ccccc3)cc1N2 (stereo unspecified) | 15 | 0 | 20 | -1
O=C(c1n[nH]c(=O)c2ccccc12)N1CCN(c2cccc(Cl)c2)CC1 | -5 | 0 | 55* | 0
Cc1cc(OCCCN2CCNCC2)cc(C(C)C)c1 | 38 | 0 | -4 | -1
O=C(Nc1ccc(Oc2ccccc2)cc1)c1ccc2c(=O)n(-c3cc(C(F)(F)F)ccc3Cl)c(=S)[nH]c2c1 | -7 | 0 | 36* | 0
O=C(O)c1ccc2c(c1)NC(=O)c1ccccc1S2(=O)=O | -2 | 1.9* | -4 | -2
COc1cc(Nc2nc(-c3ccccc3)nc3nc[nH]c23)cc(OC)c1OC | 5 | 0 | 60* | 0
COc1ccc(-c2nc(C(N)=O)c3[nH]c(=O)n(-c4ccccc4OC)c3n2)cc1OC | 19 | 0 | 32* | 1
COc1ccc(-c2nc3ncnc(Nc4cc(OC)c(OC)c(OC)c4)c3[nH]2)cc1 | 4 | 0 | 50* | -3
COc1cc(NC(=O)c2sc3ncn(Cc4cccc(F)c4)c(=O)c3c2C)cc(OC)c1OC | 13 | 0 | 12 | 0
COc1ccc(CN2CCOc3ccc(C(O)c4cccnc4)cc3C2)c(OC)c1 (stereo unspecified) | 1 | 0 | 0 | -1
CCOc1ccccc1NC(=O)C1CC(=O)N(c2ccccc2)C1 (stereo unspecified) | 8 | 0 | 0 | 0
CCOC(=O)c1[nH]c(C)c(CN(C(C)=O)c2ccc(OCC)cc2)c1C | -1 | 0 | 52* | 2
COC(=O)c1ccc(NC(=O)c2cc([N+](=O)[O-])ccc2Br)cc1 | -9 | 0 | 33* | 0
CCOc1ccc(-n2cc(-c3ccccc3)c3c(Nc4ccc(C)cc4)ncnc32)cc1 | 3 | 0 | -1 | 1
COc1ccc(CNc2ccc(C(=O)Nc3cccc(OC)c3)cc2[N+](=O)[O-])cc1 | 5 | 0 | 52* | -1
Cc1cccc2cc3c(N)c(C(=O)N4CCC(C)CC4)sc3nc12 | 3 | 1 | 6 | -1
Cc1ccc2nc(-c3ccc(N)cc3)sc2c1 | 18 | 0 | 86* | -7
O=C(O)c1ccc(-n2ccnc2)c([N+](=O)[O-])c1 | 5 | 0 | -4 | 2
C[C@H](CCC(=O)O)[C@H]1CC[C@H]2[C@@H]3[C@@H](O)C[C@@H]4C[C@H](O)CCC4(C)[C@H]3CCC12C (stereo partly specified) | -12 | 0 | . | 4
CCc1ccc(C2=CC(c3ccc(OC)c(OC)c3)n3ncnc3N2)cc1 (stereo unspecified) | -2 | 0 | 33* | 5
O=C(O)CCCC(=O)Nc1nc(-c2ccccc2)cs1 | -13 | 0 | 5 | -2
SMILES | MITF inh | FBW7 act | TEAD-YAP inh | GPR151 ag
C/C(=N\NS(=O)(=O)c1ccc(C)cc1)c1c(O)c2ccccc2oc1=O | 13 | 0 | 2 | 0
CC(=O)NCC1CCCN(c2nc3nonc3nc2N2CCCCCC2)C1 (stereo unspecified) | -9 | 0 | 5 | -1
COc1cc(C(=O)Oc2ccc3c(=O)c(Oc4ccc(C(C)(C)C)cc4)coc3c2)cc(OC)c1OC | -6 | 0 | 80* | -1
O=C1NC(=O)N(c2cccc(F)c2)C(=O)/C1=C/c1ccc(I)o1 | 78* | 0 | 11 | 1
O=[N+]([O-])c1ccc(NC(=S)NC2CCN(Cc3ccccc3)CC2)cc1 | 0 | 0 | 34* | -1
CCOC(=O)c1[nH]c(C)c(C(=O)c2ccc(C)cc2)c1C | 6 | 0 | 34* | 1
CCOc1cccc(NC(=O)/C(C#N)=C/c2ccccc2)c1 | 0 | 0 | -13 | 1
O=C(Nc1c(Cl)cc([N+](=O)[O-])cc1Cl)c1cc(Cl)ccc1O | 0 | 0 | 67* | 5
Cc1ccc(NC(=O)c2cc([N+](=O)[O-])ccc2O)cc1 | 26 | 0 | 76* | -10
COc1ccc(/C=C2/SC(=Nc3ccc(F)cc3)NC2=O)c(OC)c1 | 7 | 0 | 42* | 4
N#C/C(=C\c1ccc([N+](=O)[O-])o1)c1nc(-c2ccc(Br)cc2)cs1 | -4 | 0 | 8 | 0
NC(=O)c1ccccc1Nc1nccc(-c2ccccc2)n1 | 12 | 0 | 40* | -2
N#Cc1c(NC(=O)CCc2ccccc2)sc2c1CCCC2 | 12 | 0 | 47* | 0
COc1ccc(CCNC(=O)CSc2nc3ccc(Br)cc3c3nc4ccccc4n23)cc1OC | 6 | 1.9* | -13 | -2
COc1ccc(Br)cc1C1CC(=O)NC2=C1C(=O)CCC2 (stereo unspecified) | 10 | -1 | 47* | -1
CC1=NNC(=O)C1CCC(=O)N/N=C\C(Cl)=C\c1ccccc1 (stereo unspecified) | -5 | 0 | -10 | 0
NS(=O)(=O)c1ccc(N2CCN(S(=O)(=O)c3cccs3)CC2)c([N+](=O)[O-])c1 | 0 | 0 | 34* | 1
CCCNc1ccnc2c(-c3cccc(C(=O)O)c3)cnn12 | -10 | 0 | 103* | -7
Cc1ccc2c(c1)C(=O)CC(c1ccc3c(c1)OCCO3)O2 (stereo unspecified) | -1 | 0 | -50 | 1
Cc1ccc2nc3c(C#N)cc4cc5ccccc5nc4n3c(=O)c2c1 | -1 | 0 | 6 | 0
O=C1NC(=S)N/C1=C/c1ccc(-c2ccc(Cl)c(Cl)c2)o1 | -4 | 0 | -12 | 0
NS(=O)(=O)c1ccc(CCNC(=S)NCc2ccccc2)cc1 | 8 | 1 | 0 | -1
CS(=O)(=O)N1CCN(C(=O)c2cccc(Cl)c2)CC1 | -4 | 0 | -5 | 0
COc1ccc(CC(=O)c2ccc(O)cc2O)cc1 | -4 | 0 | 34*! | 0
Nc1nc(Cl)cc(Nc2ccccc2)n1 | 11 | 1 | -9 | 1
CC(=O)c1ccc(OCC(=O)Nc2nccs2)cc1 | 6 | 0 | 55* | -6
